Only some compounds are listed: those with a hit (about 18% of all), similar ones and a draw of the others.
TDP1 cell CPT = DT40-hTDP1 cell growth loss with CPT; chicken DT40 Tdp1-/-;hTDP1 cells + 20 nM CPT, ATP luminescence, 48 h; 420,000 compounds, 12% hits; Potency, µM (series often up to 46.2 µM), most hits filed as inhibitors; AID 686979; also: nearly all actives have a fitted effect of over 55% in size
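Chicken DT40 Tdp1-/- cells complemented with human TDP1, 400 cells/well, exposed to compounds plus 20 nM camptothecin for at least 48 h at 37 C; viability read as ATP content by CellTiter-Glo luminescence.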
IL-1B inflam inh = blocks inflammasome-driven IL-1 beta release; THP-1 LPS/ATP IL-1B secretion, AlphaLISA, 16 h; stronger effect = lower value; 360,000 compounds, 4.7% hits; AID 743279; activity change, % at 57.5 µM; in the data active = activity change below about -50%; inconclusive = mostly about -30% to -49%
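THP-1 cells pretreated 1 hr with compounds (up to 57.5 uM final), then stimulated with LPS (250 ng/mL final) plus ATP (1.25 mM final); secreted IL-1B measured by AlphaLISA after 16 hr, decreased signal indicating inhibition.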
LDHA inh = inhibitors of human lactate dehydrogenase A | 480,000 compounds, 0.15% hits | activity change, % (values are at about 110 or 230 µM) | purified LDHA, NADH/diaphorase-resazurin fluorescence; stronger effect = lower value | P00338 | AID 1347041; in the data active = activity change below about -30%; inconclusive = mostly about -25% to -30%
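Human LDH5 (2 nM) was incubated with 0.06 mM NADH and 0.2 mM pyruvate for 5 min at room temperature in Tris pH 7.4. Remaining NADH was coupled through diaphorase/resazurin, and resorufin fluorescence was read at 0 and 20 min.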
TDP1 cell noCPT = qHTS for Inhibitors of human tyrosyl-DNA phosphodiesterase 1 (TDP1): qHTS in cells in absence of CPT | DT40 Tdp1-/- hTDP1 cells, no CPT, ATP luminescence, 48 h | Potency, µM (titrated, usually from 46.2 µM), hits mostly inhibitors | 420,000 compounds, 15% hits; also: nearly all actives have a fitted effect of over 55% in size
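DT40 Tdp1-/-;hTDP1 cells, no CPT (DMSO vehicle only), 400 cells/well; compounds pin-transferred; ≥48 hr, 37 °C; CellTiter-Glo 30 min RT dark, luminescence read.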
RORgamma inh = ROR gamma (mouse) transcription inhibition; AID 2551; Drosophila S2 Gal4-RORgamma UAS-luciferase reporter, 20 h; 310,000 compounds, 5.4% hits; Potency, µM (highest dose often 53.6 µM), most hits filed as inhibitors; also: nearly all actives have a fitted effect of over 60% in size
Target sequence (P51450 whole entry, looked up, the tested form may be a part): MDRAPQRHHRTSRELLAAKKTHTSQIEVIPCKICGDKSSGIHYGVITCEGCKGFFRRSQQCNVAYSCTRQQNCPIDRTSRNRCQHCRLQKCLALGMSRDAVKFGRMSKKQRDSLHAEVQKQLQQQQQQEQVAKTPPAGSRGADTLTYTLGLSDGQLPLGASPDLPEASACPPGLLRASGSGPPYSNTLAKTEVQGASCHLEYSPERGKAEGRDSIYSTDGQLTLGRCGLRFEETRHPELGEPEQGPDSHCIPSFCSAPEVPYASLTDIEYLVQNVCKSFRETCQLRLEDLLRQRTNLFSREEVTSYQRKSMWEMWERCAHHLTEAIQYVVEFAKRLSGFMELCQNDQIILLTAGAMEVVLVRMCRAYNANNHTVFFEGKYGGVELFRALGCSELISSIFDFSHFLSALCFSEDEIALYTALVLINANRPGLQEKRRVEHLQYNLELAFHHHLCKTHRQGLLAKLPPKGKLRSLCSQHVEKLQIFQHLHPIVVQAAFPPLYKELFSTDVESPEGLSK
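Compounds are pin-transferred onto Drosophila Schneider cells expressing a copper-inducible Gal4–ROR gamma transactivation domain fusion. After 1 hr, copper sulfate is added to 700 uM final; luciferase is read 20 hr later.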
VP16 counter = inhibits Gal4-VP16 luciferase reporter, ROR gamma counter-screen; Potency, µM (highest dose often 53.6 µM), usual class: inhibitors; 310,000 compounds, 3.5% hits; Drosophila S2 Gal4-VP16 UAS-luciferase, luminescence, 20 h;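 also: Gal4-VP16 expression switched on by copper sulfate through the metallothionein promoter; nearly all actives have a fitted effect of over 50% in size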
Large screens that a line does not name were inactive. Unless noted, calls follow the shape of the dose curve; as a rule, active = well fitted curve in the direction sought with a large enough effect; inconclusive = small, poorly fitted or top-dose-only effect, or another doubt; inactive = no such curve, though single readings can be large; an effect the other way counts as inactive or inconclusive.

CCCCCCC(C)(C)c1ccc([C@@H]2C[C@H](O)CC[C@@H]2CCCO)c(O)c1	TDP1 cell CPT 19µM, TDP1 cell noCPT 3µM, RORgamma inh inconclusive, VP16 counter inconclusive (no result: IL-1B inflam inh, LDHA inh)
CCOC(CN1CCN(CC(C)C(=O)c2ccccc2)CC1)c1ccccc1 (stereo unspecified)	TDP1 cell CPT inconclusive, TDP1 cell noCPT 27µM (no result: IL-1B inflam inh, LDHA inh)
COc1ccc(-n2c(CNCCc3ccc(C)cc3)nc3ccccc3c2=O)cc1	TDP1 cell CPT inconclusive, TDP1 cell noCPT inconclusive
CCOC(=O)[C@]12Cc3ccccc3[C@H]1N(Cc1ccccc1)C(=O)c1ccccc12	TDP1 cell CPT inconclusive, TDP1 cell noCPT inconclusive (no result: RORgamma inh, VP16 counter)
Cc1cccn2c(=O)cc(COc3cccc(NC(=O)COc4ccc(F)cc4)c3)nc12	TDP1 cell CPT inconclusive, TDP1 cell noCPT 8.2µM (no result: IL-1B inflam inh, RORgamma inh, VP16 counter)
O=C1N[C@@H](Cc2ccccc2)C(=O)N2[C@H]1C[C@H]1c3ccccc3N(OOSc3ccccc3)[C@H]12	TDP1 cell CPT 20.6µM, TDP1 cell noCPT 16.4µM (no result: RORgamma inh, VP16 counter)
CC(C1CC1)N(C)C(=O)c1cn(Cc2ccccc2)c2ccccc12 (stereo unspecified)	none (no result: TDP1 cell CPT, IL-1B inflam inh, TDP1 cell noCPT, RORgamma inh, VP16 counter)
Cc1cc(/C=C/c2ccnc3ccccc23)ccc1N(CCCl)CCCl	TDP1 cell CPT inconclusive, TDP1 cell noCPT 25.1µM (no result: IL-1B inflam inh, RORgamma inh, VP16 counter)
COc1ccc(C(=O)C2CCCN(Cc3cnc(C)s3)C2)c(OC)c1 (stereo unspecified)	TDP1 cell CPT 16µM, IL-1B inflam inh -64, TDP1 cell noCPT 8.2µM
Cc1cccc(OCC(=O)Nc2cc(-c3ccccc3F)nn2-c2ccccc2)c1	TDP1 cell CPT inconclusive, TDP1 cell noCPT inconclusive (no result: IL-1B inflam inh, RORgamma inh, VP16 counter)
COc1cc2c(cc1OC)C(C(=O)NCCC(C)C)C1CCCCN1C2=O (stereo unspecified)	none
CCOC(=O)[C@]12Cc3cc(C)ccc3[C@H]1N(Cc1ccccc1)C(=O)c1ccccc12	TDP1 cell CPT 10µM, TDP1 cell noCPT 14.6µM (no result: RORgamma inh, VP16 counter)
O=C(c1csnn1)N1CCC[C@@]2(CCN(Cc3ccncc3)C2)C1	none (no result: IL-1B inflam inh, LDHA inh)
CCOC(=O)[C@]12Cc3c(cc(OC)c(OC)c3OC)[C@H]1N(C(C)C)C(=O)c1ccccc12	TDP1 cell CPT 23.1µM, IL-1B inflam inh -113.5, TDP1 cell noCPT 14.6µM (no result: RORgamma inh, VP16 counter)
COc1ccc(C(=O)C2CCCN(Cc3ccccn3)C2)c(OC)c1 (stereo unspecified)	TDP1 cell CPT 21µM, TDP1 cell noCPT 15µM, RORgamma inh 10µM
c1ccc(CN2CCCC3(CCNCC3)C2)cc1	TDP1 cell CPT inconclusive, TDP1 cell noCPT inconclusive (no result: IL-1B inflam inh, LDHA inh)
CC(C)CN1CC2(CCN(C(=O)c3ccncc3)CC2)C1	none (no result: IL-1B inflam inh, LDHA inh)
N#Cc1ccc(NC(=O)CN2CCC(C(N)=O)CC2)cc1Cl	none (no result: TDP1 cell CPT, IL-1B inflam inh, TDP1 cell noCPT, RORgamma inh, VP16 counter)
CCCCCN1C(=O)c2ccccc2[C@@]2(C(=O)OCC)Cc3cc(OC)ccc3[C@@H]12	TDP1 cell CPT 7.31µM, TDP1 cell noCPT 4.61µM (no result: IL-1B inflam inh, RORgamma inh, VP16 counter)
O=C1C=C2C=C[C@@H]3C[C@@]2(O1)[C@H]1CCCCN31	TDP1 cell CPT 11.9µM, TDP1 cell noCPT 7.5µM (no result: IL-1B inflam inh, LDHA inh)
COc1cc2c(c3oc4cccc(O)c4c(=O)c13)C1C=CO[C@@H]1O2 (stereo partly specified)	RORgamma inh 13µM, VP16 counter 10µM (no result: TDP1 cell CPT, IL-1B inflam inh, LDHA inh, TDP1 cell noCPT)
CCn1ccnc1CN1CCCC(C(=O)c2ccc(SC)cc2)C1 (stereo unspecified)	TDP1 cell CPT inconclusive, TDP1 cell noCPT 18µM, RORgamma inh 1.6µM, VP16 counter 6.3µM
CCc1ccc(-n2nc(C)c3c2NC(=O)CSC3c2ccc(C(=O)OC)cc2)cc1 (stereo unspecified)	TDP1 cell CPT 15µM, TDP1 cell noCPT 13µM (no result: IL-1B inflam inh, RORgamma inh, VP16 counter)
c1ccc(C(c2ccccc2)c2cccnc2)cc1	TDP1 cell noCPT inconclusive (no result: RORgamma inh, VP16 counter)
CCOC(=O)[C@]12Cc3cc(OC)ccc3[C@H]1N(Cc1ccccc1)C(=O)c1cc(F)c(F)cc12	TDP1 cell CPT inconclusive, TDP1 cell noCPT inconclusive (no result: RORgamma inh, VP16 counter)
c1ccc2c(CN3CCCCCCC3)c[nH]c2c1	TDP1 cell CPT 0.651µM, TDP1 cell noCPT 1.46µM
CC(C)[C@H](NC(=O)[C@H](CCC(=O)O)NC(=O)[C@H](Cc1ccccc1)NC(=O)[C@@H](C)NC(=O)[C@@H](N)Cc1ccc(O)cc1)C(=O)N[C@H](C(=O)NCC(N)=O)C(C)C	none (no result: TDP1 cell CPT, IL-1B inflam inh, LDHA inh, TDP1 cell noCPT)
CNCC/C=C/c1cccnc1	none (no result: IL-1B inflam inh, LDHA inh, RORgamma inh, VP16 counter)

Screening results deposited in PubChem by National Center for Advancing Translational Sciences (NCATS).
